# Screening data as filed in PubChem BioAssay.
# Hits are enriched below; roughly 12% of the tested compounds scored in any of these assays.
# Lmaj promast: Leishmania major promastigote growth inhibition | 200,000 tested, 9% active | Leishmania major promastigotes, resazurin fluorescence viability | inhibition, % at 10 µM; in the data active means inhibition above about 50%;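 further: promastigotes grown with compound for 44 hours at 28 °C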
# WT yeast gro inh: growth inhibition of WT yeast, mitochondrial fusion screen | mitochondrial fusion phenotypic screen, WT strain | inhibition, % at 10 µM | 190,000 tested, 2.1% active; in the data active means inhibition above about 58%; tested in S. cerevisiae
# Cl transport mod: modulators of human KCC2 chloride dependent transport | KCC2 cells, thallium flux FluoZin-2 fluorescence | Q9H2X9 | B-score of Tl+ flux slope (higher = more flux/activation; lower = inhibition) at 10 µM | 190,000 tested, 2.2% active;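 active means thallium flux slope and its plate-corrected score both differing from the plate sample mean at a set confidence after two filtering rounds, in either direction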;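 further: slope of fluorescence scaled to starting intensity during 10 to 20 s after thallium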
# Target sequence (Q9H2X9 whole entry, looked up): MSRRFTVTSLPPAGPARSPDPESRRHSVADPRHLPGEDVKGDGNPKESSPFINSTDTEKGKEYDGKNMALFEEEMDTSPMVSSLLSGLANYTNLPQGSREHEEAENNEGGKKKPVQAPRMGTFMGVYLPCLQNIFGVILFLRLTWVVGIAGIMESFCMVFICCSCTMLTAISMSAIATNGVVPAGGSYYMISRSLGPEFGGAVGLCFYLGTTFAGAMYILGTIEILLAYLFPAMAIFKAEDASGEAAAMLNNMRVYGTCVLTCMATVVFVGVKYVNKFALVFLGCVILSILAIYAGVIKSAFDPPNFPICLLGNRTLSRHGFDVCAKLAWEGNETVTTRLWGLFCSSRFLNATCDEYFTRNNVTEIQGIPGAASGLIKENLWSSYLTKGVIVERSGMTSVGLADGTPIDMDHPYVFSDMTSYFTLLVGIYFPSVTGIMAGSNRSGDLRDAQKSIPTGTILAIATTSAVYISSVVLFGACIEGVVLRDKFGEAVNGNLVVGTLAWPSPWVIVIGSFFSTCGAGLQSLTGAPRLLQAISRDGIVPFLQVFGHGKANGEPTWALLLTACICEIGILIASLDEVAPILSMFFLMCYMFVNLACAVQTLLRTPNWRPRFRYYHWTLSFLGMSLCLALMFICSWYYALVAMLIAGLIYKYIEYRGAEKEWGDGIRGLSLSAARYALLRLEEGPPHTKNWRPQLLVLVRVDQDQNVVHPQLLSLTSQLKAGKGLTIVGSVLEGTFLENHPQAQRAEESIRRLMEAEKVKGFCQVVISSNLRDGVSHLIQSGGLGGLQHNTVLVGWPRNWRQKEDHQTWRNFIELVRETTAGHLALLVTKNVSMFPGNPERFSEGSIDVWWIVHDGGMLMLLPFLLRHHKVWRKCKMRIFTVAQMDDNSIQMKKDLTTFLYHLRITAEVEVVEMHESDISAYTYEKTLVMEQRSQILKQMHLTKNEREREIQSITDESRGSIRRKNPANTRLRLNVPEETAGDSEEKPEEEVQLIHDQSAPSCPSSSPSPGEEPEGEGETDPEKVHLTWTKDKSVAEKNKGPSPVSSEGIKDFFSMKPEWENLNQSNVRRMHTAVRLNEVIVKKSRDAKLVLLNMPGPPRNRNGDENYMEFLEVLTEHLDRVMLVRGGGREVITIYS
# Calpain2 inh: inhibitors of pig calpain II | inhibition, % at 16 µM | AID 1236 | purified calpain II, fluorogenic peptide substrate, 30 min | 220,000 tested, 0.37% active;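 active means inhibition above about 50%, limit read from the data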
# ROMK primary: modulates human ROMK potassium channel activity | P48048 | Tet-inducible ROMK, thallium flux fluorescence; actives lie on both sides | B-score at 10 µM | 130,000 tested, 2% active;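 active means signal ratio slope over the read window, or its plate-corrected B-score, at least 3 SD from the plate mean, either direction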;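 further: B-score of the F/F0 ratio slope over 7 to 12 s after thallium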
# * marks the source's active call; other numbers are inactive results; x = no result given.
SMILES,Lmaj promast,WT yeast gro inh,Cl transport mod,Calpain2 inh,ROMK primary
CCC(C)c1ccc(NC(=S)Nc2ccc(OC)cc2C)cc1 (stereo not drawn),37,75*,-0.17,8,x
COc1cc(C)ccc1OCCCCN1CC(C)OC(C)C1 (stereo not drawn),97*,4,x,-42,-0.49
CCN(C(=O)CN1CC(C)OC(C)C1)c1c(N)n(Cc2ccccc2)c(=O)[nH]c1=O (stereo not drawn),-4,5,-0.82,3,x
CCCN(CCC)C(=O)CC(c1ccccc1)c1cc(Br)ccc1O (stereo not drawn),30,76*,x,74*,-0.52
CCCOc1ccc(Cc2c(Cl)nc(SC)nc2N(C)C)cc1,8,64*,0.13,-9,x
CCN(CC)C(=O)/C(=C/c1cccc([N+](=O)[O-])c1)NC(=O)c1ccco1,0,-10,0.22,-10,-0.49
COc1ccccc1NS(=O)(=O)c1ccc(N2CCOCC2)c(NC(=O)c2ccco2)c1,69*,18,0.12,12,1.9
O=c1c2c(nc3c(-c4cccc(Br)c4)c[nH]n13)CCCC2,100*,7,21*,-121,x
Cc1nc(-c2ccc(S(=O)(=O)N3CCCCCC3)cc2)cs1,-5,0,-0.3,-11,x
Cc1ccc(NC(=O)C2CCN(c3cnccn3)CC2)cc1C,89*,-23,0.74,-54,-0.31
Cc1sc2ncn(CC(=O)OC(C)C(=O)NC(C)(C)C)c(=O)c2c1C (stereo not drawn),10,2,0.22,-13,-0.65
O=S(=O)(Nc1cccc(-c2nnco2)c1)c1ccc(F)cc1F,x,x,0.064,-14,x
CN1C(=O)/C(=C\c2ccccc2)Sc2ccc(C(=O)N3CCN(c4ccccn4)CC3)cc21,-4,52,x,21,x
CCCCOCCCNc1ncnc2c1[nH]c1ccccc12,80*,17,-8.1,-4,-0.77
O=C(Cc1csc(N2CCOCC2)n1)N/N=C/c1ccccc1C(=O)O,x,x,x,0,x
C=CCC(O)(CC=C)C(C)N (stereo not drawn),-5,-13,1.5,2,0.88
CCCN(CCC)C(=O)Cc1coc2ccc3ccccc3c12,-3,17,-1,7,-0.35
COc1ccccc1NS(=O)(=O)c1ccc(C)c(NC(=O)NC2CCCCC2)c1,100*,-11,-0.52,-6,-1.5
Cc1cccc(-n2c(C)cc(/C=N/NC(=O)c3ccc(CN4CCOCC4)cc3)c2C)c1,14,2,x,7,x
CC(C)C[C@H](NC(=O)OC(C)(C)C)c1nnc(SCc2ccccc2)o1,85*,35,-1.1,34,0.025
COc1ccc(Br)cc1C(=O)Nc1ccc(Cc2ccncc2)cc1,81*,-6,x,-8,x
COc1ccc(-c2nn(-c3ccccc3C)cc2CNCc2cccnc2)cc1F,8,12,1.2,39,x
CSc1nc(SCC(=O)O)c2sc3nc(-c4ccccc4)c4c(c3c2n1)CCC4,x,x,6.1*,90*,1
CC1=[N+](C)N(c2ccccc2)C(=O)C1N=C/C=C/c1ccccc1 (stereo not drawn),x,x,-0.99,-2,x
CC(C)(C)c1ccc(S(=O)(=O)N2CCN(c3ncccn3)CC2)cc1,6,0,0.69,-18,-0.45
SMILES,Lmaj promast,WT yeast gro inh,Cl transport mod,Calpain2 inh,ROMK primary
Nc1nc(N)c(Cc2ccc(Cl)cc2Cl)c(N)n1,64*,-6,0.015,7,-1
CCOc1ccc(C(=O)Nc2c3c(nn2-c2ccc(F)cc2)CS(=O)C3)cc1 (stereo not drawn),2,0,0.33,-24,0.54
COc1ccc(N(CC(=O)Nc2cccc(N(C)S(C)(=O)=O)c2)S(=O)(=O)c2ccc(F)cc2)cc1,x,x,-0.37,-9,x
Cc1c(C(=O)NCc2cccnc2)oc2ccc(S(=O)(=O)N3CCCC(C)C3)cc12 (stereo not drawn),29,18,-0.011,-5,x
O=C(Cc1cccs1)N(Cc1cccs1)C1(C(=O)NC2CCCC2)CCCCC1,26,9,0.24,18,-1.5
CN(C)S(=O)(=O)c1cccc(NC(=O)c2ccc(OC(F)(F)F)cc2)c1,57*,14,-1.2,25,-0.057
Cc1ccc(NC(=S)N(Cc2cccs2)Cc2cc3cc(C)cc(C)c3[nH]c2=O)cc1,95*,6,0.77,-24,0.4
c1ccc2c(Nc3nc(N4CCOCC4)c4ccccc4n3)cccc2c1,88*,85,-0.76,40,-0.79
CC(C)NC(=S)N=Nc1c(O)[nH]c2ccc([N+](=O)[O-])cc12,8,-6,2,-26,0.93
O=C(c1cc2ccccc2o1)N1CCC(N2CCC(C(=O)N3CCCC3)CC2)CC1,50*,28,0.28,25,0.38
Fc1ccc(N2CCN(C(c3cccs3)c3nnnn3CCc3ccccc3)CC2)cc1 (stereo not drawn),71*,10,-0.64,-2,x
O=C(Nc1cccc(Cl)c1N1CCCC1)c1ccc([N+](=O)[O-])o1,87*,16,-0.33,2,-0.54
